Bioassay records (PubChem)
Shown are actives, neighbours in structure and some others; about 1% of the full set was active somewhere.
NPSR antag = antagonists of human neuropeptide S receptor cAMP signaling | Q6W5P4 | CHO-NPSR cells, cAMP TR-FRET, antagonist mode | Potency, µM (top dose mostly 38.3 µM), for inactives: at the highest dose activity change, negative = inhibition, actives largely listed as inhibitors | 1% of 220,000 active; further: potency means the concentration at half of the fitted maximal effect; on the % scale 0 is the no-effect control and ±100 the full control effect; nearly all actives have a fitted effect of over 50% in size
TCR act = activates T cell receptor signaling; AID 504894; 330,000 tested, under 10 active; Potency, µM (doses to about 9.22 µM), inactives show at the highest dose activation of IL-2 secretion, most hits filed as activators; primary human leukocytes, anti-CD3, IL-2 HTRF, 48 h; further: % of control where 0% means no effect
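IL-2 release read by HTRF sandwich (Eu cryptate donor, d2 acceptor, 665 nm emission) after 48 hr exposure of primary human leukocytes to compound together with anti-CD3 beads in the absence of co-stimulatory signals.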
TRb SRC2 PPI = TRbeta-SRC2 interaction inhibition; P10828; TRbeta-SRC2 peptide binding, fluorescence polarization; receptor liganded with 1 µM T3; Potency, µM (highest dose often 106 µM), for the others: at the highest dose activity change, negative = inhibition, hits mostly inhibitors; 0.065% of 280,000 active;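 further: potency means the concentration at half of the fitted maximal effect; plate controls were bound peptide for no effect and peptide without receptor for full effect; nearly all actives have a fitted effect of over 50% in size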
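Quantitative HTS by FP: 0.6 uM TRb LBD, 20 nM labeled SRC2 20-mer, 1 uM T3, 5% DMSO; 5 hr ambient incubation; % activity per concentration and potencies from concentration series.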
FBPA coupling cs = counter-screen for Giardia aldolase inhibitors: coupling enzyme system; coupling enzyme system counterscreen, AmpLite Red fluorescence; activity change, negative = inhibition, % at 58.2 µM, hits read low; 0.67% of 290,000 active; in the data active means activity change below about -30%; further: on the % scale 0 is the no-effect control and ±100 the full control effect
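Compounds tested against the coupling enzymes alone at 57.5 uM final; readout was AmpLite Red fluorescence (525/598 nm) after 20 min at RT.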
TR SRC2 fluor cs = Texas Red fluorescence interference in TRb-SRC2 counter-screen | TRb/SRC2 Texas Red total fluorescence interference | Potency, µM (top dose mostly 106 µM), for the others: top-dose fluorescence change, negative = quenching | 0.29% of 280,000 active | AID 1479; active means well fitted curve in either direction with a large enough effect; inconclusive means small, poorly fitted or top-dose-only effect; further: potency means the concentration at half of the fitted maximal effect; on the % scale 0 is the no-effect control and ±100 the full control effect
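Flags fluorescent or light-absorbing compounds by total fluorescence, S + 2P, at 555 nm excitation and 632 nm emission. Mixture: 20 nM Texas Red SRC2 peptide, 0.6 uM human TRb LBD, 1 uM T3, 5% DMSO; compound exposure 5 h at ambient temperature.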
TSHR antagonist = antagonists of human thyroid stimulating hormone receptor; 0.2% of 330,000 active; TSHR-expressing cells, TSH-stimulated cAMP HTRF, 2 h; hits give low values; AID 504810; activity change, negative = inhibition, % at 11.5 µM;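 active means activity change below a set negative limit, meaning inhibition stronger than a set level, cut at about -70% in these data; inconclusive means activity change between two set negative limits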; further: on the % scale 0 is the no-effect control and ±100 the full control effect
Target sequence (P16473 whole entry, looked up): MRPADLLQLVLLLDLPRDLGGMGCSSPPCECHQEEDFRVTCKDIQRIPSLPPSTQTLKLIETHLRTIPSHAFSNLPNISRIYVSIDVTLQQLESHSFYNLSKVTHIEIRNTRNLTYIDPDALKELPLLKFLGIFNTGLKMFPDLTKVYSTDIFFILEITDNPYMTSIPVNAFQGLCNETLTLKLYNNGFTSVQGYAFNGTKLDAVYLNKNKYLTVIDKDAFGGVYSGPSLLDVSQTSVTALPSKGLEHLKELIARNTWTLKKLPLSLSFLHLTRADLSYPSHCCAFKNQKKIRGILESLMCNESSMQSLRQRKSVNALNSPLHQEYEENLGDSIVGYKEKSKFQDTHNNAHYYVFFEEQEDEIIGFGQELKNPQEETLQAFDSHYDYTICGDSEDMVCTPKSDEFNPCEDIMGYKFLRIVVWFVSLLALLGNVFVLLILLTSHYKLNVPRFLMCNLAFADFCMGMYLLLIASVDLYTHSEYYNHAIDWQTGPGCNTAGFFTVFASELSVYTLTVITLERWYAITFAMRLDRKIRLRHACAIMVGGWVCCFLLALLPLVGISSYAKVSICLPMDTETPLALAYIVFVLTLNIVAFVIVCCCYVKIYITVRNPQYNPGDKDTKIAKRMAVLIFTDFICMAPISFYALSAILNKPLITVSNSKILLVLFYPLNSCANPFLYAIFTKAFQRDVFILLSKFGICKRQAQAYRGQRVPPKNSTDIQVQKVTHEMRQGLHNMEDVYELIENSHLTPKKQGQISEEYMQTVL
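Read-out is FRET at 665 nm (cryptate excitation 337 nm) from a cryptate-tagged anti-cAMP antibody, competed by cell cAMP against cAMP-d2. Compounds are tested on freshly harvested TSHR cells challenged with 4nM TSH (EC80) for 2 hours at 37 deg C.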
An asterisk follows results filed as active; u = inconclusive; x = no result given; [ ] = dose if it differs, or a comment. Unless noted, the call rests on the fitted dose curve; in most records, active means well fitted curve in the direction sought with a large enough effect; inconclusive means small, poorly fitted or top-dose-only effect, or another doubt; inactive means no such curve, though single readings can be large; an effect the other way counts as inactive or inconclusive.

SMILES	NPSR antag	TCR act	TRb SRC2 PPI	FBPA coupling cs	TR SRC2 fluor cs	TSHR antagonist
NC(=O)C1CCN(c2nc(-c3cccc(Br)c3)cs2)CC1	x	x	x	x	x	-7
CC(C)c1ccc(/C=C(\c2nc3ccccc3[nH]2)S(=O)(=O)c2ccccc2)cc1	u	-1%[46.1 µM]	-11%	0	7%	-22
CSc1ccccc1-c1n[nH]c(=S)o1	4µM*	4%	0%	1	-3%	24
O=c1[nH]c(=O)n(Cc2ccccc2)c2nc(-c3ccc(Oc4ccc(F)cc4)c([N+](=O)[O-])c3)n(CCO)c12	6.3µM*	3%[46.1 µM]	0%	0	0%	-5
Cc1cccc(CNS(=O)(=O)c2csc(C(N)=O)c2)c1	x	7%	1%	2	-2%	-70*
CCOc1ccccc1NC(=O)c1c(NCc2sccc2C)sc2c1CCC(C)C2 (configuration not stated)	x	x	u	x	0.14µM*[quencher]	x
Cc1ccc(C(=O)NCC(c2ccc3c(c2)OCO3)N2CCN(c3ccc(F)cc3)CC2)cc1 (configuration not stated)	x	x	5%	x	-5%	x
CC1=CC(=O)c2c(O)ccc(O)c2C1=O	u	x	-23%	-22	22µM*[quencher]	1
COc1ccc(/C=C/C(=O)c2ccc([N+](=O)[O-])o2)cc1OC	x	2%	x	x	x	-26
COc1ccc(CCNC(=O)Cn2nnc(-c3cccc(C(F)(F)F)c3)n2)cc1OC	x	x	0%	x	2%	x
O=C(CCc1nnc2n(Cc3ccc(Cl)cc3)c(=O)c3ccccc3n12)N1CCN(c2ccccn2)CC1	x	-1%	x	-1	x	-134*
O=C(COc1ccccc1)NCC(c1ccc(Cl)cc1)N1CCOCC1 (configuration not stated)	x	x	-1%	x	u	x
O=C(Nc1ccc(N2CCOCC2)c(Cl)c1)c1cccnc1Cl	-20%[46.1 µM]	4%[46.1 µM]	4%	-5	-4%	1
Cc1ccc(C(=O)NCC(c2cccnc2)N2CCc3ccccc3C2)cc1C (configuration not stated)	x	x	2%	x	1%	x
CCOc1ccc(NC(=O)CSC2=Nc3ccccc3C3=NC(CC(=O)NCc4ccccc4OC)C(=O)N23)cc1 (configuration not stated)	x	x	5%	x	0%	x
CCN(CC)c1ccc(N=Cc2ccccc2[N+](=O)[O-])cc1	-39%	11%[46.1 µM]	u	-19	30%	-12
COc1cc2c(C#N)c(N3CCN(c4ccccc4OC)CC3)nc(N)c2c(N)n1	0%[46.1 µM]	-3%	u	-52*	-10%	-24
O=c1cc(-c2ccc(O)cc2)oc2cc(O)cc(O)c12	25µM*	-9%	u	7	u	-19
COc1ccc(NC(=O)CN2c3cccc4cccc(c34)S2(=O)=O)cc1	-19%[46.1 µM]	-8%	6%	-31*	1%	-10
COc1ccc(NS(=O)(=O)c2cc(NC(=O)C3CC3)ccc2N2CCOCC2)cc1	-35%	x	-1%	0	0%	-4
CN(C)c1ccc(N=Cc2ccco2)cc1	7.9µM*	15%	3%	-42*	-3%	-74*
Cc1cc(C)n2c(Nc3ccc(Cl)cc3)c(-c3ccsc3)nc2n1	x	x	1%	x	1122µM*[quencher]	x
Cc1ccc(/C=[N+](\[O-])c2ccc(N(C)C)cc2)c2nsnc12	u	16%	35µM*	-41*	40µM*[fluorescent]	-8
CC(C)C(=O)N(Cc1ccccc1)c1ccccn1	6%[46.1 µM]	3%	-3%	8	2%	8
CCN(CC)S(=O)(=O)c1cccc(N=NC2=C(O)CCCC2=O)c1	13%	6%[46.1 µM]	40µM*	0	u	-4
SMILES	NPSR antag	TCR act	TRb SRC2 PPI	FBPA coupling cs	TR SRC2 fluor cs	TSHR antagonist
Cc1cccc(OCc2ccc(-c3nc(C#N)c(N4CCN(c5ccccc5)CC4)o3)o2)c1	x	x	-21%	x	6310µM*[quencher]	x
COc1ccc(-c2csc(NC(=O)C3CCN(c4ncnc5sc(C)c(C)c45)CC3)n2)cc1OC	x	3%	x	x	x	-77*
Cc1ccc(N/N=C/c2c(C)c(C#N)c(=O)n(C)c2O)cc1C	1%	6%	0%	-58*	-1%	0
Cc1ccc2c(c1)c1c3n2CCN(C(=O)C2CC2)C3CCC1 (configuration not stated)	-18%[46.1 µM]	-4%	5%	-36*	0%	-8
COc1ccc(C2c3c(n(C)c4ccccc34)C(=O)N2CC(=O)Nc2cccc(Cl)c2)cc1 (configuration not stated)	x	x	0%	x	-2%	x
CCC(C)(C)n1nnnc1C(c1ccc(C)cc1)N1CCN(Cc2ccc3c(c2)OCO3)CC1 (configuration not stated)	-15%[46.1 µM]	-8%[46.1 µM]	0%	1	0%	-8
COc1c(C)cccc1C(=O)Nc1ccc(N2CCOCC2)c(Cl)c1	-26%[46.1 µM]	2%	-20%	-35*	-2%	x
C[n+]1ccc(/C=C/c2ccccc2O)c2ccccc21	13µM*	2%	-4%	-11	-1%	-26
Cc1nnc(N/N=C/c2ccco2)n1N	0%	2%	7%	-42*	-2%	8
O=C1CN(S(=O)(=O)c2ccccc2)c2ccccc2N1	10%	1%	1%	2	-1%	-21
CCc1nc2ccc(C(=O)NCCc3ccc(OC)c(OC)c3)cc2nc1CC	x	11%	-4%	0	-1%	-5
CC(C)(C)OC(=O)N1CCC(c2c(C(=O)N3CCCCC3)cnn2-c2ccccc2Cl)CC1	x	x	-6%	x	2%	x
O=[N+]([O-])c1cccc(S(=O)(=O)Nc2ccc(S(=O)(=O)N3CCCC3)cc2)c1	x	-36%	x	x	x	x
COc1cccc(CNc2ccc3c(c2)nc(C)n3C)c1OC	x	x	x	0	x	13
NC(=O)C1CCN(c2nc(-c3cccc([N+](=O)[O-])c3)cs2)CC1	x	x	x	x	x	-7
Cc1ccc(NS(=O)(=O)c2ccccc2)c2c1CC(C)(C)O2	-10%[46.1 µM]	3%	-5%	-46*	-3%	-9
COc1ccc(NC(=O)CCn2c(-c3ccc(F)cc3)cc(C(C)=O)c2C)c(OC)c1	x	x	-6%	x	-4%	x
CCCn1nc([N+](=O)[O-])c(C(C#N)c2nc3ccccc3o2)c(Cl)c1=O (configuration not stated)	u	4%[46.1 µM]	-8%	1	3%	-76*
CC(=O)OCCCNc1cc(Sc2ccc(C)cc2)c2nonc2c1[N+](=O)[O-]	-13%[46.1 µM]	-6%[46.1 µM]	-4%	-3	4%	-21
CCN(CC)c1ccc(/C=C/C(=O)C2C(=O)C=C(C)OC2=O)cc1 (configuration not stated)	-18%	-5%	u	5	32µM*[fluorescent]	-11
COc1cc(Nc2nc3ccccc3c3nnc(C)n23)cc(OC)c1	x	x	-10%	x	-2%	x
CSc1cccc(NC(=O)CC(c2ccc(F)cc2)N2Cc3ccccc3C2=O)c1 (configuration not stated)	x	x	-2%	x	-2%	x
COC(=O)CCC(=O)OC1(C)C(=O)C=C2C=C(C3CC3)N(C3CCCCC3)C=C2C1=O (configuration not stated)	9%	1%	6%[11.2 µM]	-41*	-2%[11.2 µM]	-7
COC(=O)c1ccc(C2C=C(c3ccc(Cl)cc3)Nc3nc4ccccc4n32)cc1 (configuration not stated)	x	x	-27%	x	0.14µM*[quencher]	x
COc1cc2c(cc1OC)-c1cc3ccc4c(c3c[n+]1CC2)OCO4	13µM*	8%	2%	-44*	-5%	-27
